Compound activity (PubChem)
TRHR ag: qHTS for Small Molecule Agonists and Allosteric Enhancers of Human TRH Receptor: Primary Screen for Agonists; Thyrotropin-releasing hormone receptor (Homo sapiens), P34981; TRHR cells, calcium flux fluo-8, FDSS agonist mode; activation, % at 2 µM; actives 0.18% (n = 360,000); note: 0% is about no effect
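TRHR-expressing cells, plated overnight in medium with 10% serum, were loaded with fluo-8 calcium dye at room temperature. After a 10 s baseline, library compound was pin-added and calcium release was recorded kinetically (ex 480/em 530) as agonist response.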
GRP78 ERSR act: qHTS for Inducers of the Endoplasmic Reticulum Stress Response (ERSR) in Human Glioma: qHTS. U87-MG GRP78 promoter luciferase reporter, 16 h. Potency, µM, inactives show at the top dose activation, actives largely listed as activators. actives 0.02% (n = 420,000); active = well fitted activation curve with a large enough effect; note: potency is the fitted concentration of half-maximal effect; series mostly up to about 76 µM; % of control where 0% means no effect; nearly all actives have a fitted effect of over 35% in size
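Stably transfected U87-MG human glioma cells carrying a GRP78-based luminescent sensor were seeded at 1000 cells/well, pin-dosed with compounds and incubated 16 h. Luciferase reagent was then added, and end-point luminescence was read after 10 min at room temperature.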
TRHR PAM: qHTS for Small Molecule Agonists and Allosteric Enhancers of Human TRH Receptor: Primary Screen for Enhancers. Thyrotropin-releasing hormone receptor (Homo sapiens), P34981. TRHR cells, fluo-8 calcium fluorescence, EC20 TRH enhancement. enhancement, % at 2 µM. actives 0.66% (n = 360,000). AID 493056, 2011; in the data active = enhancement above about 30%; note: 0% is about no effect
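Enhancer read-out: after compound pinning and an initial kinetic agonist-mode read, an EC20 of TRH (10 nM final) was injected and fluo-8 calcium signal (Ex 480/Em 530) followed at 1 s/cycle for 100 cycles in TRHR-expressing cells.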
D1 potentiator: Potentiators of Human D1 Dopamine Receptor: qHTS | D(1A) dopamine receptor (Homo sapiens), P21728 | HEK293 TREx D1 cells, calcium flux, dopamine EC20 potentiation | potentiation, % at 10 µM | actives 0.036% (n = 360,000) | AID 504651, 2011; in the data active = potentiation above about 30%; note: 0% is about no effect
Target sequence (P21728 whole entry, looked up): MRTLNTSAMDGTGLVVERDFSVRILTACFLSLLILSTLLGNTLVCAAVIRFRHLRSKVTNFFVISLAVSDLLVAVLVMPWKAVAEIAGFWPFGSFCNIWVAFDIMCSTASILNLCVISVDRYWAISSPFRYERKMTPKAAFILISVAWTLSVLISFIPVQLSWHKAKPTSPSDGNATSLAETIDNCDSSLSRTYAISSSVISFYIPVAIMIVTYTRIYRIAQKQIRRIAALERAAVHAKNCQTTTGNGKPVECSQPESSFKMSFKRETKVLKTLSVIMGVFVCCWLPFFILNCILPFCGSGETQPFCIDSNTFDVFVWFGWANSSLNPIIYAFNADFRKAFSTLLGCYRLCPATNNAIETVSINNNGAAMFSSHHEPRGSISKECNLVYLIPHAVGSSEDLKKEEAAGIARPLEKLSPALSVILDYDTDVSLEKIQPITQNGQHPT
D1 antag: Antagonist of Human D 1 Dopamine Receptor: qHTS; D(1A) dopamine receptor (Homo sapiens), P21728; HEK293 TREx D1 cells, calcium flux, dopamine EC80; active compounds read low; activity change, negative = inhibition, % at 10 µM; actives 3.2% (n = 360,000); AID 504652, 2011; in the data active = activity change below about -30%; note: % is set by controls: 0 for no effect and ±100 for the full control effect
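Using tetracycline-induced force-coupled D1 Hek293 cells and a calcium dye, signals were followed for 180 s after compound, then for 180 s after EC80 dopamine, to detect inhibitors.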
D1 ag: Allosteric Agonists of the Human D1 Dopamine Receptor: qHTS | D(1A) dopamine receptor (Homo sapiens), P21728 | HEK293 T-REx D1 cells, calcium flux, agonist mode | activation, % at 2 µM | actives 1% (n = 360,000) | AID 504660, 2011; note: 0% is about no effect
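Tetracycline-induced HEK293 TREx D1 cells, force-coupled to calcium signalling, were dye-loaded with a no-wash calcium kit. Compound was pin-added after a 10 s baseline. Fluorescence was read kinetically at 1 cycle/s for 180 s, with calcium rises flagged as agonism.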
* = called active by the depositor. Rows were chosen to be rich in hits. Some 4% of all compounds tested hit in one or more screens of this group. Cut-off read from the data, not from the text of the source, unless noted: active = activation above about 30%; inactive = the rest.

COc1cccc(N2CCN(C(=O)C(CCSC)NS(=O)(=O)c3ccc4c(c3)oc(=O)n4C)CC2)c1 (configuration not stated) was read as TRHR ag -0.1, GRP78 ERSR act -3.9%, TRHR PAM 3.6, D1 potentiator 2.4, D1 antag 15.4 and D1 ag 0.3.
For Cc1cc(NC2CCCCC2)nc2ccccc12 the results were TRHR ag 0.6, GRP78 ERSR act -1.2%, TRHR PAM -5.1, D1 potentiator -6.0, D1 antag -33.1* and D1 ag 22.7.
`COc1ccc(S(=O)(=O)c2c(Nc3ccc(C)cc3C)sc(C(=O)c3ccc(F)cc3)c2N)cc1` gave TRHR ag 6.5, GRP78 ERSR act 0.2%, TRHR PAM -9.7, D1 potentiator -3.1, D1 antag -48.1* and D1 ag 87.7*.
`O=C(c1c(F)cccc1F)N1CCCc2ccccc21` gave TRHR ag 0.0, GRP78 ERSR act -3.0%, TRHR PAM 32.2*, D1 potentiator 2.3, D1 antag 3.5 and D1 ag 4.1.
`CNC(=O)COc1ccc(Nc2nnc(-c3ccc(C)c(S(=O)(=O)NC(C)(C)C)c3)c3ccccc23)cc1` gave TRHR ag -1.6, GRP78 ERSR act 6.4%, TRHR PAM 4.0, D1 potentiator -1.9, D1 antag -31.5* and D1 ag -1.6.
Screening NC(=O)COC(=O)/C=C/c1ccc(S(=O)(=O)N2CCCCCC2)cc1 returned TRHR ag -1.1, GRP78 ERSR act -1.9%, TRHR PAM -6.0, D1 potentiator -3.0, D1 antag 12.7 and D1 ag 1.5.
`O=C(NCc1ccccc1)c1cccc(COc2ccc(Cl)cc2)c1` gave TRHR ag -0.1, GRP78 ERSR act -12.4%, TRHR PAM 0.4, D1 potentiator -8.1, D1 antag -0.2 and D1 ag 38.0*.
`NC(=O)Nn1c(CCC(=O)O)ccc1-c1ccc(Cl)cc1` gave TRHR ag 0.4, GRP78 ERSR act 0.3%, TRHR PAM 0.8, D1 potentiator 0.0, D1 antag 7.2 and D1 ag 3.0.
For Cc1oc2cc(O)ccc2c(=O)c1Oc1ccccc1Br the results were TRHR ag -1.5, GRP78 ERSR act -2.9%, TRHR PAM -10.2, D1 potentiator -0.3, D1 antag -9.8 and D1 ag -1.5.
`CCCCCn1c(=O)c(F)cn(Cc2ccc(OC)c([N+](=O)[O-])c2)c1=O` gave TRHR ag 0.1, GRP78 ERSR act 1.1%, TRHR PAM 6.0, D1 potentiator -0.6, D1 antag 7.9 and D1 ag 1.4.
`O=C(Nc1ncccc1O)c1cccc(S(=O)(=O)N2CCc3ccccc32)c1` gave TRHR ag 1.2, GRP78 ERSR act -11.2%, TRHR PAM -1.6, D1 potentiator 1.4, D1 antag -4.4 and D1 ag -0.3.
For CCCSc1ncc(Cl)c(C(=O)N(Cc2ccccc2)c2ccc(OC)cc2)n1 the results were TRHR ag 2.5, TRHR PAM -9.1, D1 potentiator -2.2, D1 antag -36.5* and D1 ag 16.4.
COc1ccc(C(=O)NNC(=O)C(NC(=O)c2cc(OC)cc(OC)c2)C(C)C)cc1 (configuration not stated) was read as TRHR ag -0.6, GRP78 ERSR act 5.2%, TRHR PAM 1.2, D1 potentiator -4.2, D1 antag -39.3* and D1 ag 1.2.
`CCC(=O)c1ccccc1OCCCn1cncn1` gave TRHR ag 0.5, GRP78 ERSR act -3.4%, TRHR PAM -3.5, D1 potentiator -7.9, D1 antag -31.3* and D1 ag 1.1.
CCCCNC(=O)Cc1cc(=O)[nH]c(=O)[nH]1 was read as TRHR ag 0.2, GRP78 ERSR act -2.0%, TRHR PAM -1.3, D1 potentiator -2.0, D1 antag 3.5 and D1 ag 2.3.
Screening O=[N+]([O-])c1ccc(N/N=C/c2ccc[nH]2)cc1 returned TRHR ag -0.9, GRP78 ERSR act 9.6%, TRHR PAM -5.7, D1 potentiator -4.7, D1 antag -43.6* and D1 ag 78.6*.
O=C(NC1=C(Nc2ccc(Cl)cc2)C(=O)c2ccccc2C1=O)c1ccccc1 was read as TRHR ag -0.3, GRP78 ERSR act -2.6%, TRHR PAM -4.2, D1 potentiator 3.0, D1 antag 14.0 and D1 ag 0.4.
For OCCNCc1cc(Br)ccc1OCc1ccc(Cl)cc1Cl the results were TRHR ag 0.4, GRP78 ERSR act -14.7%, TRHR PAM 1.8, D1 potentiator -3.9, D1 antag 0.9 and D1 ag 38.5*.
For CCS(=O)(=O)c1ncc(Cl)c(C(=O)NCc2ccccc2)n1 the results were TRHR ag 0.3, TRHR PAM -14.2, D1 potentiator -2.8, D1 antag -32.8* and D1 ag 0.9.
Screening COc1ccc(Oc2c(-c3ccc(O)cc3O)n[nH]c2C)cc1 returned TRHR ag -1.2, GRP78 ERSR act -2.4%, TRHR PAM 2.1, D1 potentiator -4.5, D1 antag 0.4 and D1 ag 3.2.
`Cc1ccc(N=C(NO)c2cnccc2C(F)(F)F)c(C)c1` gave TRHR ag -0.3, GRP78 ERSR act -6.7%, TRHR PAM 32.0*, D1 potentiator 6.3, D1 antag 1.0 and D1 ag 1.4.
For CC1CCC2(CC1)NC(=O)N(CC(=O)Nc1cccc(S(=O)(=O)N3CCCCC3)c1)C2=O (configuration not stated) the results were GRP78 ERSR act -2.9%.
`Cc1cc(C)c(NC(=O)CN(C)C(=O)CCN2C(=O)C3CCCCC3C2=O)c(C)c1` (configuration not stated) gave GRP78 ERSR act -0.7%.
For CC1CCCC(C)N1C(=O)CSc1nnnn1-c1cccc2c1CCCC2 (configuration not stated) the results were TRHR ag 0.4, GRP78 ERSR act -5.5%, TRHR PAM -6.4, D1 potentiator -2.1, D1 antag -6.8 and D1 ag 22.8.
Screening COc1ccc(Cn2c(=O)c3cccnc3n(Cc3ccc([N+](=O)[O-])cc3)c2=O)cc1 returned TRHR ag 0.3, GRP78 ERSR act 0.3%, TRHR PAM -6.5, D1 potentiator -1.0, D1 antag 2.6 and D1 ag 15.6.
Screening O=C(CCC(=O)c1ccc(F)cc1)Nc1cc(Cl)cc(Cl)c1 returned TRHR ag 3.1, GRP78 ERSR act -17.1%, TRHR PAM -7.5, D1 potentiator -2.7, D1 antag -40.5* and D1 ag 19.7.
